According to the supplement of paper PMC8387472:

Key:
Assay in all cases: fraction of microhomology deletions among edited reads; higher = more MH deletions
Settings in all cases: mESC; 2uM; 72 h treatment, harvest day 5
Rifapentine = compound: CO[C@H]1/C=C/O[C@@]2(C)Oc3c(C)c(O)c4c(O)c(c(/C=N/N5CCN(C6CCCC6)CC5)c(O)c4c3C2=O)NC(=O)/C(C)=C\C=C\[C@H](C)[C@H](O)[C@@H](C)[C@@H](O)[C@@H](C)[C@H](OC(C)=O)[C@@H]1C [Rifapentine]
[1] = compound: COc1ccccc1-c1cc(Nc2cccc(CS(N)(=O)=O)c2)ncn1
[2] = compound: C[C@@H]1CN(CC(=O)Nc2ccc3c(c2)Cc2cccc(-c4cc(=O)cc(N5CCOCC5)o4)c2S3)C[C@H](C)O1
[3] = compound: Cc1cc(C)nc(SCC(=O)Nc2ncc(Cc3cccc4ccccc34)s2)n1
[4] = compound: Cc1cccc(CC(=O)N2CCc3c2ccc(-c2cn(C)c4ncnc(N)c24)c3F)n1
[5] = compound: NC(=O)c1ccc2nc(-c3ccc(Oc4ccc(Cl)cc4)cc3)[nH]c2c1 [Chk 2 inhibitor II (BML-277)]
Tucidinostat (Chidamide) = compound: Nc1cc(F)ccc1NC(=O)c1ccc(CNC(=O)/C=C/c2cccnc2)cc1 [Tucidinostat (Chidamide)]
Pemetrexed = compound: Nc1nc2[nH]cc(CCc3ccc(C(=O)N[C@@H](CCC(=O)O)C(=O)O)cc3)c2c(=O)[nH]1 [Pemetrexed]
[6] = compound: Nc1ncnc2c1c(-c1cnc3[nH]ccc3c1)nn2C1CCCC1
[7] = compound: O=C(c1cccc(Cl)c1F)N1CCN(Cc2cccc(Nc3nccs3)n2)CC1

Row | Target | fraction of microhomology deletions among edited reads (Rifapentine) | fraction of microhomology deletions among edited reads [1] | fraction of microhomology deletions among edited reads [2] | fraction of microhomology deletions among edited reads [3] | fraction of microhomology deletions among edited reads [4] | fraction of microhomology deletions among edited reads [5] | fraction of microhomology deletions among edited reads (Tucidinostat (Chidamide)) | fraction of microhomology deletions among edited reads (Pemetrexed) | fraction of microhomology deletions among edited reads [6] | fraction of microhomology deletions among edited reads [7]
1 | 7.0 (DMSO control at this site: 1-bp insertion 0.128, MH deletion 0.374, edited 0.098) TACTCAACCGAGACCTACGCGAACCGAAATCGTATGCCGGTGCGCAAGCAGGGCTGGCGTC | 0.414 | 0.393 | 0.324 | 0.45 | 0.441 | 0.38 | 0.427 | 0.536 | 0.425 | 0.394
2 | 42.0 (DMSO control at this site: 1-bp insertion 0.145, MH deletion 0.655, edited 0.132) GGGCTAAACCTATGAGCACAGTAGAACTAAGGGTGGGTGGTGTAGCTAAAGAACTTGACCA | 0.683 | 0.653 | 0.384 | 0.667 | 0.682 | 0.634 | 0.607 | 0.634 | 0.571 | 0.62
3 | 18.0 (DMSO control at this site: 1-bp insertion 0.114, MH deletion 0.789, edited 0.094) GCGCAAGTGCATAAGTTTTTCTTAAGGCGTGCCTTTAAGGCGTGCCTTTGTCGGTCCTGGA | 0.805 | 0.779 | 0.683 | 0.791 | 0.755 | 0.812 | 0.797 | 0.78 | 0.768 | 0.777
4 | 30.0 (DMSO control at this site: 1-bp insertion 0.074, MH deletion 0.67, edited 0.142) GAGCTGGCATGAGTATTTGTGCCACATGGCTCCCACATGGCTCCACATGCAAGTTTGAAAC | 0.684 | 0.599 | 0.335 | 0.69 | 0.586 | 0.67 | 0.607 | 0.644 | 0.635 | 0.638
5 | 45.0 (DMSO control at this site: 1-bp insertion 0.017, MH deletion 0.666, edited 0.101) TTACACAGCATGAACTGCTAGGTGATGATGTCAGATTCGGTTTTACTAACTTCTCCAAAAA | 0.624 | 0.614 | 0.515 | 0.608 | 0.655 | 0.617 | 0.624 | 0.574 | 0.54 | 0.598
6 | 34.0 (DMSO control at this site: 1-bp insertion 0.184, MH deletion 0.385, edited 0.103) ATTATAGGACCCTGAGGGAGCAGAGATGTGGGAATGGGGGCCGAGCCAATTGTGATGTAAG | 0.567 | 0.502 | 0.342 | 0.517 | 0.483 | 0.486 | 0.409 | 0.413 | 0.39 | 0.39
7 | 19.0 (DMSO control at this site: 1-bp insertion 0.121, MH deletion 0.101, edited 0.057) TCTGCAGGGGTCGGAACCCGGGGGCTAGGGCTATCCCGGGGGCTAGGGCTATTAGCGAACC | 0.243 | 0.149 | 0.0547 | 0.209 | 0.212 | 0.207 | 0.188 | 0.187 | 0.202 | 0.177
8 | 21.0 CGATTGAGAGTCAAACGGGCCAGAAAACTCCGGGAACGGGCCAGAAAACTCCGGGGCATGG | 0.216 | 0.183 | 0.0533 | 0.176 | – | 0.226 | 0.127 | 0.186 | 0.144 | –
9 | 25.0 (DMSO control at this site: 1-bp insertion 0.017, MH deletion 0.774, edited 0.143) GGGCCTGAATGGTGTGGACATCTACTCGCTGGTGAGCTGGTGACTGAAAACATTCAGTGGC | 0.792 | 0.747 | 0.648 | 0.772 | 0.759 | 0.767 | 0.723 | 0.744 | 0.784 | 0.769
10 | 2.0 (DMSO control at this site: 1-bp insertion 0.364, MH deletion 0.356, edited 0.125) GGTGCCCCCGAGACCTACGCGAACCGAAATCGATGTCCGGTGCGCAAGCAGGGCTGGCGTC | 0.417 | 0.327 | 0.123 | 0.378 | 0.3 | 0.397 | 0.303 | 0.408 | 0.262 | 0.256
11 | 0.0 (DMSO control at this site: 1-bp insertion 0.463, MH deletion 0.339, edited 0.14) AGGATTACCGAGACCTACGCGAACCGAAATCGCTGTCCGGTGCGCAAGCAGGGCTGGCGTC | 0.37 | 0.294 | 0.108 | 0.304 | 0.291 | 0.331 | 0.275 | 0.346 | 0.23 | 0.201
12 | 22.0 (DMSO control at this site: 1-bp insertion 0.573, MH deletion 0.229, edited 0.045) CTGATGGTTGAAGGATTTAGCCGGGGTCCTAGACGCCGGGGTCCTAGACGAAAGGGCCACG | 0.142 | 0.163 | 0.0591 | 0.188 | 0.0873 | 0.201 | 0.209 | 0.267 | – | 0.0524
13 | 40.0 (DMSO control at this site: 1-bp insertion 0.072, MH deletion 0.192, edited 0.189) GCGAATCAACTGTTCAACAACAGCAGCAGCCACCTGGAGGACTACAGTGGCCTGTCCGTGT | 0.211 | 0.146 | 0.0486 | 0.173 | 0.156 | 0.181 | 0.145 | 0.169 | 0.139 | 0.137
14 | 41.0 (DMSO control at this site: 1-bp insertion 0.022, MH deletion 0.754, edited 0.115) AAAGAGACAGCAGGTATGAATCCATCTTCCTGACCCTTGGGACCAGCCGGGGCAGTGAAGC | 0.699 | 0.733 | 0.67 | 0.703 | 0.715 | 0.742 | 0.709 | 0.678 | 0.722 | 0.694
15 | 16.0 (DMSO control at this site: 1-bp insertion 0.172, MH deletion 0.29, edited 0.05) CGGACTGCACACATGGGTAGGATCGTGCACGCGAGGTAGGATCGTGCACGCGAAGTTATTC | 0.319 | 0.282 | 0.12 | 0.275 | 0.281 | 0.254 | 0.302 | 0.279 | 0.198 | 0.256
16 | 17.0 (DMSO control at this site: 1-bp insertion 0.112, MH deletion 0.348, edited 0.058) CCATAGCGCGATAAATATGACGGCTCATCCTGTATGACGGCTCATCCTGTATCAACTGTCC | 0.43 | 0.378 | 0.243 | 0.444 | 0.409 | 0.35 | 0.38 | 0.474 | 0.39 | 0.409
17 | 8.0 GCATGCGTGTTTTGGGACAATGTAGTATACATTTGGGAGGCTCTCAGCTTTTCCCAATAAA | – | – | – | 0.0765 | – | – | 0.0826 | 0.127 | 0.0866 | –
18 | 1.0 (DMSO control at this site: 1-bp insertion 0.521, MH deletion 0.323, edited 0.141) GTGTCACAGTGCACGAGTGACGGGATAATGTGCTGACAGGTAATTGATAGGCTTCCAACTT | 0.256 | 0.224 | 0.0962 | 0.248 | 0.227 | 0.243 | 0.215 | 0.342 | 0.163 | 0.209
